According to PubChem BioAssay (NCI):
Where “and” joins values, the source holds several entries; their conditions need not be identical. Equal values may be shown once. The panel holds about 83,000 compounds, 20% with a hit somewhere; the sample as a whole holds those more often.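 Interpretation: 100, growth as untreated; towards 0, rising growth inhibition; 0, no net growth; 0 to -100, cell death. Compounds scoring below 10 were considered active.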 Calls of active or inactive are those of the source.

The compounds below were run on A549/ATCC NSCLC (assay: NCI-60 one-dose screen, 48 h (100 = growth as untreated, 0 = no growth, -100 = all killed)). Conditions: 1 µM.
Experimental: Growth inhibition of the A549/ATCC human Non-Small Cell Lung tumor cell line is measured as a screen for anti-cancer activity. Cells are grown in 96 well plates and exposed to the test compound for 48 hours. Compounds are tested at a single concentration, which is 10^-5 M for most compounds. The reported endpoint is percent growth (GI% or GIPRCNT), where numbers from 0 - 100% represent growth inhibition, and numbers from -100% - 0 represent cell death. For example, a value of 40 represents 60% growth inhibition. A value of 0 means no net growth occurred over the course of the experiment. A value of -40 indicates 40% of cells at the beginning of the experiment died by the end of the experiment. A value of -100 means all cells are dead at the end of the experiment.
NCI-60 Human Tumor Cell Lines Screen was performed using the standard one-dose NCI protocol, which is described in more detail at https://dtp.cancer.gov/discovery_development/nci-60/default.htm.
Compounds with GIPRCNT values below 10 were considered active. Activity score was based on GIPRCNT using the following formula: […]
Score is 0 for GIPRCNT values of 100 or above, 50 for GIPRCNT values of 0, and 100 for GIPRCNT values of -100.
In the case of `CNC(=O)c1cc(Oc2ccc(CC(=O)Nc3cc(C(C)(C)C)nn3C)cc2)ccn1`, the growth is reported as 71.2% (inactive).

Same assay, conditions: 10 µM
For `CNC(=O)c1cc(Oc2ccc(CC(=O)Nc3cc(C(C)(C)C)nn3C)cc2)ccn1`, the growth was 67.2% (inactive).
`O=C(O)c1sccc1O` was tested, and the growth was 82.5% (inactive).

Same assay, conditions: 10 µM unless noted
For `CCCCCn1sc(=O)n(Cc2ccc(CNC(=O)C(C)c3ccc(CC(C)C)cc3)cc2)c1=O` (stereo not given), the growth was 97.4% (inactive) and -19.1% (active).
With `NC(=O)c1ccccc1OCC(O)CO` (stereo not given) the growth was 98.1% (inactive).
`COc1ccccc1/C=N\N=C(N/N=C/c1ccccc1OC)N/N=C/c1ccccc1OC` was tested, and the growth was 61.1% (inactive) and 27.1% (inactive).
With `CCOc1ccc(Nc2c3ccccc3nc3ccccc23)cc1` the growth was 87.5% (inactive) and 12.3% (inactive) and 21% (inactive).
In the case of `Oc1c(CN2CCCCC2)ccc2cccnc12`, the growth is reported as 43.6% (inactive) and 36% (inactive).
`CC(=O)C(/C=N/C(N)=O)=C(/C)O` was tested, and the growth was 99.6% (inactive).
In the case of `CCN(CC)CCOc1ccc(/C=N/Nc2nc3c([nH]2)c(=O)n(C)c(=O)n3C)cc1`, the growth is reported as 104% (inactive) and 110% (inactive).
In the case of `CCN(CC)CCC(CNc1c2ccc([N+](=O)[O-])cc2nc2cc(OC)c(OC)cc12)c1ccccc1` (stereo not given), the growth is reported as -6.05% (active) and -93.9% (active).
For `C1CCCCNCCC1`, the growth was 105% (inactive).
`C[N+](C)(C)CN1C(=O)c2ccccc2C1=O` was tested, and the growth was 99.8% (inactive).
With `COc1ccc(NC(=S)Nc2ccccn2)cc1` the growth was 101% (inactive).
With `CCOC(=O)Nc1nc2ccccc2[nH]1` the growth was 102% (inactive) and 55.4% (inactive).
With `OCCN1CCN(CCCN2c3ccccc3Sc3ccc(Cl)cc32)CC1` the growth was 69.8% (inactive) and 93.3% (inactive).
For `Cc1ccc(S(=O)(=O)Nc2ccc3cc([N+](=O)[O-])ccc3c2[N+](=O)[O-])cc1`, the growth was 77.7% (inactive) and 91.2% (inactive).
`Cc1ccc(-c2noc(C)n2)cc1` was tested, and the growth was 93.6% (inactive).
For `COc1cc(Nc2nc3ccccc3nc2NS(=O)(=O)c2ccc(NC(=O)c3ccc(C)c(OC)c3)cc2)cc(OC)c1`, the growth was 50.2% (inactive) and -9.71% (active).
With `Cc1c(Cl)cccc1NCN1C(=O)c2ccccc2C1=O` the growth was 99.1% (inactive).
`CN(Cc1ccccc1)Cc1ccccc1` was tested, and the growth was 96.7% (inactive).
With `CCOc1ccc2cc(-c3nn(CC4CCN(C)CC4)c4ncnc(N)c34)ccc2c1` the growth was 78.3% (inactive) and 60.1% (inactive).
For `CN1CCN(c2ccc3nc(-c4c(N)c5c(F)cccc5[nH]c4=O)[nH]c3c2)CC1`, the growth was 12.9% (inactive) and 22.3% (inactive).
With `CC(C)C(=O)Nc1ccc([N+](=O)[O-])c(C(F)(F)F)c1` the growth was 81.4% (inactive) and 103% (inactive).
With `O=C1C2=C(C(=O)c3ccccc31)C(O)(S(=O)(=O)O)C(O)(S(=O)(=O)O)C1N=CC=CC21` (stereo not given) the growth was 35.8% (inactive) and 22.1% (inactive).
With `NCCSC(C[N+](=O)[O-])c1ccccc1Cl` (stereo not given) the growth was -26.9% (active).
In the case of `CCOC(=O)c1c(C)oc(C)c(C(=O)OCC)c1=O`, the growth is reported as 104% (inactive) and 106% (inactive).
For `CN1CCN(Cc2occc(=O)c2O)CCN(C)CCN(Cc2occc(=O)c2O)CC1`, the growth was 93.2% (inactive) and 12.3% (inactive).
In the case of `Fc1ccccc1Nc1n[nH]c(=S)s1`, the growth is reported as 101% (inactive).
With `CCc1c(CC(=O)O)c2cc(C)ccc2n1Cc1ccc(Cl)cc1` the growth was 89.1% (inactive) and 87.3% (inactive).
`O=c1c2ccccc2nc2n1Cc1nc3ccccc3c(=O)n1C2` was tested, and the growth was 102% (inactive) and 100% (inactive).
`Cc1ccc2nc3c(nc2c1)-c1cccc2cccc-3c12` was tested, and the growth was 74.4% (inactive).
With `CCN(CC)C(=O)c1cccnc1` the growth was 102% (inactive).
With `Cc1ncsc1CCO` the growth was 96.2% (inactive) and 92.5% (inactive).
`CCC(=O)C(CC)c1cccc(OC)c1` (stereo not given) was tested, and the growth was 106% (inactive).
`Cc1cc(O)c(C(C)C)cc1S(=O)(=O)O` (tested in a mixture with another compound) was tested, and the growth was 90.1% (inactive) and 8.67% (active) and 102% (inactive).
For `CCCCCCCCCCCCOc1ccccc1C=O`, the growth was 93.3% (inactive).
With `COC(=O)/C=C/c1cc(O)c2c(c1)C(C(=O)OC)C(c1ccc(O)c(O)c1)O2` (stereo not given) the growth was 31.5% (inactive) and 20.3% (inactive).

Same assay, conditions: 30 µM
For `CNC(=O)c1cc(Oc2ccc(CC(=O)Nc3cc(C(C)(C)C)nn3C)cc2)ccn1`, the growth was 80.8% (inactive).

Same assay, conditions: 100 µM
With `O=C(O)c1sccc1O` the growth was 38.8% (inactive).
